Assay [1] has as its system Vero E6 infected with SARS-CoV-2. The assay can be described thus: morphology score (similarity to uninfected cells); higher = more like uninfected cells. The conditions noted are these: 24 h.
Assay [2] shares this test system. The assay can be described thus: SARS-CoV-2 infection rate relative to infected DMSO; higher = more infection, active = 60 or less. The conditions noted are these: 24 h.

Each structure is given as a SMILES string.

`CO[C@H]1/C=C/O[C@@]2(C)Oc3c(C)c(O)c4c(O)c(cc(O)c4c3C2=O)NC(=O)/C(C)=C\C=C\[C@H](C)[C@H](O)[C@@H](C)[C@@H](O)[C@@H](C)[C@H](OC(C)=O)[C@@H]1C` [rifamycin-sv] (10 µM): the morphology score in assay [1] turned out to be 0.117. Besides, in assay [2], the SARS-CoV-2 infection rate is 94.2% (inactive).
For the molecule `CCN(CC)CCOC(=O)C1(C2CCCCC2)CCCCC1` [dicycloverine] (10 µM), the morphology score in assay [1] stood at 0.311. In assay [2], the SARS-CoV-2 infection rate was 90% (inactive).
In assay [1], `CCCCCCCCCCC[C@@H](C[C@@H]1OC(=O)[C@H]1CCCCCC)OC(=O)[C@H](CC(C)C)NC=O` [orlistat] (10 µM) registered a morphology score of 0.226. The SARS-CoV-2 infection rate in assay [2] was 100% (inactive).
In assay [1], `CO[C@H](C(=O)[C@@H](O)[C@@H](C)O)[C@@H]1Cc2cc3cc(O[C@H]4C[C@@H](O[C@H]5C[C@@H](O)[C@H](O)[C@@H](C)O5)[C@@H](O)[C@@H](C)O4)c(C)c(O)c3c(O)c2C(=O)[C@H]1O[C@H]1C[C@@H](O[C@H]2C[C@@H](O[C@H]3C[C@](C)(O)[C@H](O)[C@@H](C)O3)[C@H](O)[C@@H](C)O2)[C@H](O)[C@@H](C)O1` [plicamycin] (10 µM) displayed a morphology score of -0.159. Also, in assay [2], the SARS-CoV-2 infection rate was 104% (inactive).
`CCOC(=O)Nc1ccc(NCc2ccc(F)cc2)nc1N` [flupirtine] (10 µM): in assay [1], the morphology score was determined as 0.0326. Further, the SARS-CoV-2 infection rate in assay [2] was 99% (inactive).
In the same order, the values of `CCN[C@H]1CN(CCCOC)S(=O)(=O)c2sc(S(N)(=O)=O)cc21` [brinzolamide] (10 µM) are 0.267 and 69% (inactive).
The molecule `CC(C)[C@H](N)C(=O)OCC(CO)OCn1cnc2c(=O)nc(N)[nH]c21` (mixture of isomers) [valganciclovir] (10 µM) yielded a morphology score in assay [1] of 0.118. Besides, the SARS-CoV-2 infection rate in assay [2] is 102% (inactive).

Values taken from the supplement of paper PMC13380429.
